{"source": "PubChem BioAssay (NCI)", "note": "About 83,000 compounds went through this panel and 20% of them were active in at least one assay; those are over-represented in the sample as a whole.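 Method: cells in 96-well plates; compound added at one concentration; 48 h incubation; percent growth measured; values under 10 scored active.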 Values without a mark were called inactive. Activity calls are given as the source filed them.", "data": [{"tested_on": "HL-60(TB) leukemia", "test": "NCI-60 one-dose screen, 48 h (100 = growth as untreated, 0 = no growth, -100 = all killed)", "details": "10 µM unless noted", "values": [{"smiles": "COc1ccc([C@H]2c3cc(OC)c(OC)cc3C=C(C=O)C2CO)cc1OC", "note": "(stereo partly drawn)", "growth": "-13.9% (active)"}, {"smiles": "CN(C)c1ccc(-c2nc3ncc(Br)cc3o2)cc1", "growth": "85.8%"}, {"smiles": "CCCCCCCCCCCCCCCCCCOc1ccc(CC(=O)OCC[N+]2(C)CCCCC2)cc1", "growth": "83.4%"}, {"smiles": "O=C(CS(=O)c1oc(-c2cccs2)nc1S(=O)(=O)c1ccc(Br)cc1)c1ccccc1", "note": "(stereo not drawn)", "growth": "87.9%"}, {"smiles": "CCCCCCCCCCCCCCCCNCCC[C@@H](C)[C@H]1CC[C@H]2[C@@H]3[C@H](OCCCN)C[C@@H]4C[C@H](OCCCN)CC[C@]4(C)[C@H]3C[C@H](OCCCN)[C@]12C", "growth": "4.5% (active)"}, {"smiles": "CC1=NN(c2ccccc2Cl)C(=O)/C1=C\\c1cn(S(=O)(=O)c2ccc(C)cc2)c2ccccc12", "growth": "114%"}, {"smiles": "O=c1[nH]c(=S)[nH]c(O)c1/C=C1\\C=Nc2ccccc21", "growth": "90.4%"}, {"smiles": "Cc1nc2sc(C(=O)Nc3cccc(Cl)c3C)c(N)c2cc1C(=O)/C=C/c1ccccc1", "growth": "2.75% (active)"}, {"smiles": "CCOC(=O)/C=C1\\S/C(=N\\Nc2ccc([N+](=O)[O-])cc2[N+](=O)[O-])N(Cc2ccccc2)C1=O", "growth": "76.3%"}, {"smiles": "CCOc1ccc(-n2c(-c3cc(OC)c(OC)c(OC)c3)nnc2-c2ccc(OC)cc2N)cc1", "growth": "28.5%"}, {"smiles": "Nc1c2c(nc3ccc(Cl)cc13)CC(c1ccccc1)CC2=O", "note": "(stereo not drawn)", "growth": "11%"}, {"smiles": "COc1ccc2nc3c(n2c1)C(=O)C(=O)c1ccccc1-3", "growth": "-48.9% (active)"}, {"smiles": "CCCCCCCCCCCCCCCC(=O)NS(=O)(=O)OC[C@H]1O[C@@H](n2cnc3c(N)ncnc32)[C@H](O)[C@@H]1O", "growth": "-11.6% (active)"}]}]}
